VP16 counter = VP16 counterscreen qHTS for inhibitors of ROR gamma transcriptional activity; Drosophila S2 Gal4-VP16 UAS-luciferase, luminescence, 20 h; Potency, µM (doses to about 53.6 µM), without a hit: at the highest dose activity, negative = inhibition, usual class: inhibitors; 310,000 compounds, 3.5% hits; AID 2546, 2010;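 further: Gal4-VP16 expression switched on by copper sulfate through the metallothionein promoter; nearly all actives have a fitted effect of over 50% in size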
RORg inh = qHTS for inhibitors of ROR gamma transcriptional activity; Drosophila S2 Gal4-RORgamma UAS-luciferase reporter, 20 h; Potency, µM (titrated, usually from 53.6 µM), inactives show at the top dose activity change, negative = inhibition, hits mostly inhibitors; 310,000 compounds, 5.4% hits; AID 2551, 2010; further: nearly all actives have a fitted effect of over 60% in size
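Compounds are pin-transferred onto Drosophila Schneider cells expressing a copper-inducible Gal4–ROR gamma transactivation domain fusion. After 1 hr, copper sulfate is added to 700 uM final; luciferase is read 20 hr later.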
TDP1 inh = qHTS Assay for Inhibitors of Tyrosyl-DNA Phosphodiesterase (TDP1); Tyrosyl-DNA phosphodiesterase 1 (Homo sapiens), Q9NUW8; recombinant TDP1, AlphaScreen DNA substrate cleavage; Potency, µM (highest dose often 130 µM), for inactives: top-dose activity change, negative = inhibition, usual class: inhibitors; 350,000 compounds, 0.28% hits; AID 485290, 2010; further: nearly all actives have a fitted effect of over 40% in size
Target sequence (Q9NUW8 whole entry, looked up): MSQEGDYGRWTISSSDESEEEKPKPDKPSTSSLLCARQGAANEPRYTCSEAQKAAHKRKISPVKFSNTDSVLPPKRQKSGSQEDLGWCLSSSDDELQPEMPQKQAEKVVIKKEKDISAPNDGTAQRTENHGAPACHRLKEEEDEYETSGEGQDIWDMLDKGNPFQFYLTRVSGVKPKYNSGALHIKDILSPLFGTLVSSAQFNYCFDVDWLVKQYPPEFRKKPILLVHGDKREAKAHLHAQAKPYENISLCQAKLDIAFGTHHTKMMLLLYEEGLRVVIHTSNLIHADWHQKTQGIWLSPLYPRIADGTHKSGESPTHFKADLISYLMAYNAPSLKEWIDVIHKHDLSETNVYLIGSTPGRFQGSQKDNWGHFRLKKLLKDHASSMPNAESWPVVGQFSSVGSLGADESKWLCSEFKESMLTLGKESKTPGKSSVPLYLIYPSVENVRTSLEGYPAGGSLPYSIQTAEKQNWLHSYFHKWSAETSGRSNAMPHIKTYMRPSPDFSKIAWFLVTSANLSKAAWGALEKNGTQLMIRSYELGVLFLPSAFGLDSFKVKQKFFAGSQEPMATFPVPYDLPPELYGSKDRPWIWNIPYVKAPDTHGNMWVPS
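Steps: enzyme plus compound, 15 min RT; add biotin/phosphotyrosine-FITC oligonucleotide (15 nM final), react 5 min; add donor/acceptor beads (10 ug/ml final), 10 min; read AlphaScreen. Tdp1 at 1 nM final.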
DT40 TDP1 CPT = qHTS for Inhibitors of human tyrosyl-DNA phosphodiesterase 1 (TDP1): qHTS in cells in presence of CPT | chicken DT40 Tdp1-/-;hTDP1 cells + 20 nM CPT, ATP luminescence, 48 h | Potency, µM (doses to about 46.2 µM), without a hit: at the top dose activity change, negative = growth inhibition, most hits filed as inhibitors | 420,000 compounds, 12% hits | AID 686979, 2013; further: nearly all actives have a fitted effect of over 55% in size
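Cell growth measured by CellTiter-Glo luminescence after a minimum 48 h, 37 C compound exposure with 20 nM CPT in Tdp1-knockout DT40 cells stably expressing hTDP1, seeded 400/well; qHTS titration format.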
TDP1 cell noCPT = qHTS for Inhibitors of human tyrosyl-DNA phosphodiesterase 1 (TDP1): qHTS in cells in absence of CPT. 420,000 compounds, 15% hits. DT40 Tdp1-/- hTDP1 cells, no CPT, ATP luminescence, 48 h. Potency, µM (doses to about 46.2 µM), for the others: top-dose activity change, negative = growth inhibition, most hits filed as inhibitors; further: nearly all actives have a fitted effect of over 55% in size
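Seeded 400 DT40-hTDP1 cells/well (vehicle DMSO, no 20 nM CPT); pinned compounds; ≥48 hr at 37 °C; CellTiter-Glo luminescence as viability measure.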
* = called active by the depositor; ? = inconclusive; nt = no result given; [ ] = dose if it differs, or a comment. Compounds with a hit are over-represented: about 19% of the library has one in this group of screens. The call rests on the fitted dose curve; in most records, active means well fitted curve in the direction sought with a large enough effect; inconclusive means small, poorly fitted or top-dose-only effect, or another doubt; inactive means no such curve, though single readings can be large; an effect the other way counts as inactive or inconclusive. On the % scale 0 is the no-effect control and ±100 the full control effect; potency means the concentration at half of the fitted maximal effect.

SMILES	VP16 counter	RORg inh	TDP1 inh	DT40 TDP1 CPT	TDP1 cell noCPT
COc1ccc(S[C@@H](CCN2CC[C@H](C)CCC2=O)c2ccccc2)cc1	nt	nt	-8.3%	10µM*	14.6µM*
COc1ccc(CCNC(=O)c2cccc(-n3c(C)nc4cccnc43)c2)cc1OC	nt	nt	5.6%	-21.4%	?
CCCCNC(=O)Cn1ncc2c(C)n(Cc3cccc(Cl)c3)c(C)c2c1=O	nt	nt	-5.1%	23.1µM*	20.6µM*
N#C/C(=C\c1cn(Cc2ccc(F)cc2)c2ccccc12)C(=O)NCc1ccco1	11.2µM*	?	-2.8%	18.4µM*	?
CCOc1ccc(NC(=S)N(CC)Cc2ccccc2)cc1	0.4%	14.1µM*	5.7%	nt	nt
COc1ccc(CNC(=O)C(=O)NCC(c2cccnc2)N2CCN(c3ccccc3)CC2)cc1 (centres undefined)	nt	nt	2.6%	16.4µM*	13µM*
COc1ccc(-c2cc(C(=O)OCC(=O)c3c(N)n(C)c(=O)n(C)c3=O)c3ccccc3n2)cc1	-5.1%	16.2%	1.2%	4.11µM*	1.64µM*
Cc1ccc([N+](=O)[O-])cc1NC(=S)NC(=O)CC(C)(C)C	22.4µM*	6.31µM*	-4.0%	-24.2%	-16.0%
CCN(c1cccc(C)c1)S(=O)(=O)c1ccc(N2CCCCS2(=O)=O)cc1	nt	nt	-1.9%	13µM*	23.1µM*
CCOc1ccc(CCNC(=O)C2CCN(S(=O)(=O)N3CCC(C)CC3)CC2)cc1OCC	-0.9%	2.5%	0.0%	?	?
COc1cccc(CNC(=O)C2CCN(c3nnc(-n4c(C)ccc4C)s3)CC2)c1OC	nt	nt	10.1%	?	-62.7%
Nc1nc(SCc2ccc(Cl)cc2)ns1	7.08µM*	-35.2%	4.1%	-28.6%	-13.4%
Cc1ccc(NS(=O)(=O)c2cc([N+](=O)[O-])ccc2NNC(=S)Nc2cc(C)ccc2C)c(C)c1	?	?	8.3%	?	20.6µM*
NC(=O)c1cccc(-c2ccnc3c2CC(C(=O)NCC2CC2)O3)c1 (centres undefined)	nt	nt	nt	1.4%	1.6%
COc1cccc(NC(=O)CN(C)C(=O)/C=C/c2cn(Cc3ccccc3)nc2-c2cccnc2)c1	nt	nt	-4.1%	?	?
CCOC(=O)[C@H]1[C@H]2COc3cc(OC)ccc3[C@@H]2N2C(=O)CN(CC3CCCO3)C(=O)[C@@]12C (some centres undefined)	nt	nt	-4.0%	0.2%	-2.2%
Cc1ccc(C2=CC(c3ccc(Cl)cc3)n3nc(-c4ccc(C)cc4)nc3N2)cc1 (centres undefined)	nt	nt	3.6%	32.6µM*	?
O=C(NCc1cccc(Cl)c1)c1cc2ccc3cccnc3c2[nH]1	nt	nt	-4.2%	-2.9%	-12.8%
Cc1ccc(-n2ccnc(SCC(=O)NCCc3ccccc3)c2=O)cc1F	nt	nt	-1.9%	?	14.6µM*
CC(NC(=O)Cn1ncc2c3ccccc3n(Cc3ccc(F)cc3)c2c1=O)c1ccccc1 (centres undefined)	nt	nt	-2.5%	?	10.3µM*
COc1ccc(CNC(=O)C2(CC3CC(c4ccccc4)=NO3)CCN(C(=O)C3(C)CC3)CC2)cc1 (centres undefined)	nt	nt	nt	?	-22.3%
Cn1c(=O)c2c(nc(NCc3ccco3)n2C/C=C/c2ccccc2)n(C)c1=O	4.47µM*	2.24µM*	8.1%	1.46µM*	0.651µM*
CN(C)Cc1c(C(=O)N/N=C/c2cccc(OCc3c(F)cccc3Cl)c2)nnn1-c1nonc1N	-27.5%	42.8%	3.9%	9.2µM*	7.31µM*
Cc1sc2nc(-c3cccnc3)nc(Cl)c2c1-c1ccccc1	-8.2%	20.9%[10 µM]	3.4%	-14.9%	-21.3%
C[C@@H](C(=O)NCCc1ccc(F)cc1)N1C(=O)N2CCc3c([nH]c4ccccc34)[C@@]2(C)C1=O	-2.1%	6.5%	nt	11.6µM*	11.6µM*
SMILES	VP16 counter	RORg inh	TDP1 inh	DT40 TDP1 CPT	TDP1 cell noCPT
CC(=O)NCCNC(=O)CCCc1nnc2n(CCC(C)C)c(=O)c3sccc3n12	nt	nt	2.6%	-5.0%	-1.6%
NC(C(=O)O)C1ON=C(Cl)C1O (centres undefined)	nt	nt	nt	5.8µM*	5.8µM*
COc1ccccc1N1CCN(c2csc3ccc(Cl)cc3c2=O)CC1	nt	nt	5.3%	-10.4%	-18.1%
CCN(C(=O)Cn1c(SCC(=O)NCc2ccccc2)nc2ccccc21)c1cccc(C)c1	nt	nt	6.2%	?	?
COc1ccccc1-c1nc(C(N)=O)c2[nH]c(=O)n(-c3cccc(C)c3)c2n1	5.3%	-9.0%	4.0%	?	?
O=C(NCC1CCN(Cc2ccc(F)cc2)CC1)Nc1cc(F)ccc1F	1.8%	-0.1%	nt	-3.8%	-28.5%
CN(C)CCCNC(=O)/C(=C/c1ccc(-c2ccc([N+](=O)[O-])cc2)o1)NC(=O)c1ccccc1	-5.5%	-11.5%	5.0%	?	-24.4%
O=C(NN=Cc1c[nH]c2ccccc12)NN=Cc1c[nH]c2ccccc12	nt	nt	nt	-12.3%	?
CCC(=O)N1CCc2cc(CNS(=O)(=O)c3c(C)cc(C)cc3C)ccc21	nt	nt	5.4%	?	20.6µM*
Cc1cc(C)n(CCc2nc(-c3ccco3)cs2)n1	2.5%	-1.1%	nt	11.2µM*	12.6µM*
Fc1cccc(/C=N/Nc2nc3ccccc3[nH]2)c1	?	10µM*	7.7%	?	?
CC(C)Cc1ccc(S(=O)(=O)Nc2ccccn2)cc1	4.1%	-6.9%	0.6%	-9.3%	-13.5%
OC(c1cc(F)cc(Cl)c1)c1ncc(-c2cccc(C(F)(F)F)c2)[nH]1 (centres undefined)	nt	nt	nt	16.4µM*	13µM*
COc1ccc(OC)c(NC(=O)c2ccc(NS(C)(=O)=O)cc2)c1	-0.9%	-6.3%	4.0%	-5.5%	-16.9%
O=[N+]([O-])c1ccc2c(c1)-c1ccccc1C2O (centres undefined)	nt	nt	nt	?	13µM*
CCN1CCN(C(=S)Nc2ccc3nc(N4CCN(CC)CC4)cc(C)c3c2)CC1	-10.6%	-15.6%	8.2%	-83.4%	?
O=C(CN1C2=NCCN2c2ccccc21)c1ccc(Br)s1	2.6%	-25.5%	2.6%	18.4µM*	?
CCc1ccc(S(=O)(=O)c2c(C(=O)c3ccc(C)c(C)c3)cnc3ccccc23)cc1	nt	nt	0.0%	?	13µM*
Cc1oc(-c2ccccc2Cl)nc1CS(=O)(=O)CC(=O)NC(C)c1ccccc1 (centres undefined)	-6.5%	9.0%	3.8%	?	23.1µM*
Cc1cc([N+](=O)[O-])ccc1NCc1ccc2ccccc2c1	-2.4%	43.0%	6.4%	?	18.4µM*
CN(C)c1ccc2c(O)cc(=O)n(C)c2c1	-14.7%	?	-2.0%	14.6µM*	16.4µM*
COc1cc2c(cc1OC)C(c1cc([N+](=O)[O-])ccc1O)NCC2 (centres undefined)	3.4%	-1.4%	0.0%	-29.2%	-2.6%
NC(=O)c1c(-c2ccccc2)oc2ccc(O)cc12	1.4%	15.8%	6.9%	-22.7%	-13.6%

Screening data (PubChem)
